Shown are actives, neighbours in structure and some others; about 10% of the full set was active somewhere.
G9a inh = qHTS Assay for Inhibitors of Histone Lysine Methyltransferase G9a; 350,000 compounds, 8.8% hits; Histone-lysine N-methyltransferase EHMT2 (Homo sapiens), Q96KQ7; G9a H3K9 monomethylation, AlphaScreen, 2 h; Potency, µM (series often up to 102 µM), most hits filed as inhibitors; further: nearly all actives have a fitted effect of over 75% in size
Target sequence (Q96KQ7 913-1193 limits assumed): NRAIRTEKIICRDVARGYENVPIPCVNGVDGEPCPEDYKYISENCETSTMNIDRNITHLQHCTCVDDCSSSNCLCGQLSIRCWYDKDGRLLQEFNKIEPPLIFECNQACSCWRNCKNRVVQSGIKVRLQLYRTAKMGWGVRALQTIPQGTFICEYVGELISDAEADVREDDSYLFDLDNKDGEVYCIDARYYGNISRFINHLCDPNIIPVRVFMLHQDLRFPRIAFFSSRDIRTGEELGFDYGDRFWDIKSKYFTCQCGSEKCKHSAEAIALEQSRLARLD
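Readings reflect AlphaScreen signal from monomethyl-H3K9 antibody detection. HMT at 20 nM; substrate b-H3K9 500 nM; cofactor SAM 20 uM; 2 h RT reaction; compounds tested as titrations in qHTS with 15 min preincubation.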
CtBP-E1A blk = qHTS Assay for Inhibitors of the CtBP/E1A Interaction; CtBP / adenovirus E1A interaction (AlphaScreen); AlphaScreen GST-E1A/His-CtBP binding, 1536-well; stronger effect = lower value; activity change, % (concentration not given with the values); 340,000 compounds, 0.49% hits; in the data active means activity change below about -65%; inconclusive means mostly about -30% to -63%
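Steps: dispense buffer (Tris pH 8.0, NaCl 300 mM, TCEP 1 mM, BSA, Tween 20); add 5X protein mix (GST-E1A, His-CtBP, 125 nM each); pin 23 nL compound; 2 h at 37 °C, dark; add 5X beads (50 ug/mL); 1 h; read.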
JMJD2A Tudor = qHTS Assay for Inhibitors of JMJD2A-Tudor Domain. Potency, µM (titrated, usually from 114 µM), hits mostly inhibitors. AlphaScreen JMJD2A-Tudor / H3K4me3 peptide binding. AID 504339, 2011. Lysine-specific demethylase 4A (Homo sapiens), O75164. 390,000 compounds, 4.4% hits; further: nearly all actives have a fitted effect of over 50% in size
Six1-Eya2 blk = qHTS Assay for Inhibitors of the Six1/Eya2 Interaction | 360,000 compounds, 0.56% hits | AlphaScreen GST-Six1/His-Eya2 binding, biochemical; stronger effect = lower value | Homeobox protein SIX1 (Homo sapiens) + Protein phosphatase EYA2 (Homo sapiens), … | activity change, % (concentration not given with the values) | AID 651725, 2012; in the data active means activity change below about -65%; inconclusive means mostly about -30% to -63%
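AlphaScreen luminescence read after one hour at 37 °C in darkness. Pin-transferred compounds met GST-Six1 and His-Eya2 protein (5X stock 250 nM/500 nM) plus glutathione donor and Ni-chelate acceptor beads (5X, 50 ug/mL).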
HP1b chromo inh = HTS for Inhibitors of HP1-beta Chromodomain Interactions with Methylated Histone Tails; Chromobox protein homolog 1 (Homo sapiens), P83916; AlphaScreen HP1-beta / biotin-H3K9me3 peptide binding; Potency, µM (doses to about 114 µM), usual class: inhibitors; 390,000 compounds, 0.56% hits; AID 540317, 2011; further: nearly all actives have a fitted effect of over 70% in size
Target sequence (P83916 whole entry, looked up): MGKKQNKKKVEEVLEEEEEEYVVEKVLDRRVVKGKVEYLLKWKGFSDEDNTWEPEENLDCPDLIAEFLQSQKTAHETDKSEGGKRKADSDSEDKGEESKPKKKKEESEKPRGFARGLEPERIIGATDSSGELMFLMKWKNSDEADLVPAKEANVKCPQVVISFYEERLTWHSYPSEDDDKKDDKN
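HP1-beta protein (50 nM final) preincubated 30 min at room temperature with biotinylated H3(1-18)K9me3 peptide (50 nM) in PBS pH 7.4, 0.01% Tween-20, then compound added for 30 min. AlphaScreen streptavidin donor/nickel chelate acceptor beads (10 ug/mL final), 30 min dark, luminescence read.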
BAZ2B block = qHTS Assay for Inhibitors of BAZ2B; Bromodomain adjacent to zinc finger domain protein 2B (Homo sapiens), Q9UIF8; AlphaScreen BAZ2B-H3K14Ac peptide displacement; Potency, µM (doses to about 114 µM), most hits filed as inhibitors; 360,000 compounds, 4.4% hits; further: nearly all actives have a fitted effect of over 60% in size
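Protein-peptide AlphaScreen: BAZ2B 50 nM, b-H3K14Ac 50 nM, 1x PBS pH 7.4 + 0.01% Tween-20. Preincubation 30 min RT; cpd 30 min RT (top 110 uM); beads 20 min RT, light-protected.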
Numbers stand for hits; . = inactive; ? = inconclusive; / = no result shown; ! = repeats disagree; [ ] = dose if it differs, or a comment. Unless noted, the call rests on the fitted dose curve; in most records, active means well fitted inhibition curve with a large enough effect; inconclusive means small, poorly fitted or top-dose-only effect; inactive means no such curve, though single readings can be large or run the other way.

SMILES	G9a inh	CtBP-E1A blk	JMJD2A Tudor	Six1-Eya2 blk	HP1b chromo inh	BAZ2B block
COc1ccc(NC(=O)c2c(NCc3cccs3)sc3c2CCC(C)C3)c(OC)c1 (stereo not drawn)	?	/	?	/	.	?
Cc1cc(-c2cccnc2)c(C#N)c(SCC#N)n1	.	.	.	.	.	.
CCCCN(Cc1ccccc1)S(=O)(=O)c1ccc2c(c1)CCN2C(=O)C1CCC1	.	/	.	/	.	/
O=C(Nc1ccc(O)c2c(=O)cc(-c3ccccc3Cl)oc12)c1ccccc1Cl	?	/	.	.	.	.
CCn1ccnc1CN1CCCC(CO)(Cc2cccc(OC)c2)C1 (stereo not drawn)	.	.	.	.	.	89µM
CCc1ccc(-n2nc3cc(C)c(N)cc3n2)cc1	1.12µM	/	89.1µM	.	.	31.6µM
COc1cccc(-n2cn[nH]c2=S)c1	13µM	/	?	.	.	.
CCc1ccc(-n2nc(C)c3c(C)cc(=O)n(CC(=O)NCc4ccc(C)cc4)c32)cc1	.	/	.	/	.	.
CC1(C)Cc2c(c(N3CCOCC3)nc3sc(C(=O)Nc4ccccc4)c(N)c23)CO1	28µM	.	.	.	.	.
CCOC(=O)c1cnc2cc3c(cn2c1=O)CCCC3	.	.	.	.	.	.
O=C(COC(=O)c1ccco1)NCc1ccco1	.	.	.	.	.	.
COc1ccc(CCNCC(=O)Nc2ccc(C)c(S(=O)(=O)N(C)C)c2)cc1OC	22.4µM	.	?	.	.	22.4µM
Oc1cccc(/C=N/N2CCCCC2)c1O	44.7µM	/	.	.	.	.
COc1ccc(/C=N/NC(=O)CN2CCCc3ccccc32)c(OC)c1	?	.	50.1µM	.	?	50.1µM
COCCSc1ccccc1C(=O)Nc1cc(C)ccn1	.	.	.	.	.	.
CCn1c(SCc2ccccc2)nc2c1c(=O)[nH]c(=O)n2C	45µM	/	.	.	.	.
NC(=O)[C@@H]1CCOc2c(F)cc([N+](=O)[O-])cc2C(=O)N[C@@H](CO)C(=O)NCC(=O)N1	?	.	.	.	.	.
Cc1ccnc2nc(NC(=O)c3ccccc3Cl)nn12	.	/	.	/	.	.
CCCCCCNc1cc2n(c(=O)n1)CCc1cc(OC)c(OC)cc1-2	.	-81	.	-71	.	.
COc1ccc(-n2c3c(cc(-c4nc(-c5ccc(Cl)cc5)cs4)c2=O)C(=O)CC(C)(C)C3)cc1Cl	8.9µM	/	.	/	.	.
CCc1cccc2c(C(=O)COC(=O)/C=C/c3ccc(O)c(OC)c3)c[nH]c12	44.7µM	.	.	.	.	.
CCn1c(CSCc2ccc(Cl)cc2)n[nH]c1=S	3.2µM	.	56µM	.	.	.
CC(C)NC(=O)c1cccc2c(-c3ccc(F)c(F)c3)coc12	/	.	/	.	/	/
CCOC(=O)c1oc2ccc(CNCCO)c(Cl)c2c1C	.	.	.	.	.	.
O=C(CSc1nc(-c2ccc(F)cc2)nc2c1Cc1ccccc1O2)Nc1cccc(C(=O)O)c1	7.94µM	.	10µM	?	?	7.94µM
SMILES	G9a inh	CtBP-E1A blk	JMJD2A Tudor	Six1-Eya2 blk	HP1b chromo inh	BAZ2B block
COC(=O)C1=C(CSc2nc3ccccc3s2)NC(=O)NC1c1ccc(F)cc1 (stereo not drawn)	39.8µM	.	.	.	.	.
CCc1ccc2occ(CC(=O)N(Cc3ccc(N(C)C)cc3)C3CCS(=O)(=O)C3)c2c1 (stereo not drawn)	12.6µM	/	39.8µM	/	?	20µM
CN(C)c1ccc(C(=S)NC2CCCCC2)cc1	5.6µM	.	?	.	?	.
CN(C)c1ccc(NC(=O)Cn2nnc3sc4c(c3c2=O)CCC(C(C)(C)C)C4)cc1 (stereo not drawn)	4.5µM	/	?	/	.	?
Cc1cc(C)cc(C(=O)N/N=C/c2ccoc2)c1	.	.	.	.	.	.
Cc1ccc(NC(=O)CN2C(=O)c3ccccc3S2(=O)=O)c(C)c1	.	.	.	.	.	.
COc1ccc2[nH]c(C(=O)NCCN3CCCCC3)cc2c1	56µM	.	.	.	.	.
COc1ccccc1NC(=O)CSC1=Nc2ccccc2C2=NC(CC(=O)NCc3ccc4c(c3)OCO4)C(=O)N12 (stereo not drawn)	.	/	.	/	.	.
CN(C)c1ccc(/C=C(\C#N)c2nc(-c3ccc(Cl)c(Cl)c3)cs2)cc1	?	/	.	/	.	.
Cc1ccc(/C=C/C(=O)Nc2cc(S(N)(=O)=O)ccc2O)cc1	8.9µM	.	.	.	?	.
Cc1nc(N2CCCC2)ncc1C(=O)N1CCN(c2ccccc2F)CC1	.[12.7 µM]	/	.	/	.	.
CCOC(=O)CN1C(=O)S/C(=C\c2ccc(-c3cccc(C(=O)O)c3C)o2)C1=O	/	.	.	.	.	/
N#CC1=C(N)Oc2n[nH]c(-c3ccc(F)cc3)c2C1c1cccnc1 (stereo not drawn)	?	.	.	.	.	.
Cc1cc(C(F)(F)F)nn1Cc1n[nH]c(=S)n1-c1ccc(Cl)cc1	1.58µM	.	.	.	.	.
O=C1OC2C[C@H]1[C@@H]1C(=O)N(Cc3ccccc3)CCC1C2I (stereo partly drawn)	.	/	/	/	/	/
CCCCn1c(C23CC4CC(CC(C4)C2)C3)n[nH]c1=S	/	.	32µM	.	.	.
S=c1[nH]nc(C2CCCCC2)n1/N=C/c1c(Cl)cccc1Cl	3.55µM	.	.	.	.	.
O=C(C1CCN(CCCc2ccccc2)CC1)N(CCc1ccccc1)Cc1ccccc1	14.1µM	.	1.12µM	.	?	?
Cc1ccccc1-c1cc(=O)c2c(O)cccc2o1	.[12.7 µM]	.	.	.	.	.
O=[N+]([O-])c1ccc(Cl)c(/C=N/N2CCN(c3ccccc3)CC2)c1	32µM	.	10µM	?	?	11µM
CN(C)c1ccc(/C=C(/NC(=O)c2ccccc2)C(=O)N2CCCC2)cc1	10µM	.	.	.	.	.
COc1cccc(/C=N/NC(=O)C(=O)NCc2cccnc2)c1OC	.	.	.	.	.	.
C#CCOCCOCCOCCNc1nc(N2CCN(C(=O)[C@H](CCC(=O)O)n3cc(C(N)Cc4ccc(O)cc4)nn3)CC2)nc(N2CCN(C(=O)[C@H](CCC(=O)O)n3cc(C(N)Cc4ccc(O)cc4)nn3)CC2)n1 (stereo partly drawn)	?	/	50µM	.	.	50µM
CCC(CC)C(=O)N(C)c1c(C)nc2c(OCc3ccc(F)c(F)c3)cccn12	/	.	/	.	/	/

Source: PubChem
